Measurements from PubChem BioAssay (NCI).
This is part of a sample that, as a whole, favours compounds with a hit. Of some 79,000 tested, about 15% had one in any assay. The source made the active and inactive calls. No stated cut-off is given here; in the data, active means growth inhibition above about 70%; inactive means the rest.

Key:
[1] = NCI Yeast Anticancer Drug Screen. Data for the rad50 strain (AID 155);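 further: 0% = growth of vehicle-only cultures of the same strain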; conditions: S. cerevisiae rad50 strain growth inhibition, active compounds read high
In short: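 Genetically altered yeast (DNA repair pathway); compound treatment; growth inhibition vs vehicle ctrl.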

[2] = NCI Yeast Anticancer Drug Screen. Data for the mec2-1 strain (AID 157); conditions: S. cerevisiae mec2-1 strain, active compounds read high
In short: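 Compounds were applied to mec2-1 yeast cells. Their growth was then compared with that of vehicle-treated cultures to give growth inhibition.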

[3] = NCI Yeast Anticancer Drug Screen. Data for the sgs1 mgt1 strain (AID 161);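 further: 0% = growth of cultures given vehicle only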; conditions: S. cerevisiae sgs1 mgt1 strain, active compounds read high
In short: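 Percent growth inhibition was derived by comparing compound-exposed mutant yeast with vehicle-exposed cultures. The strain carries alterations in DNA damage repair.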

[4] = NCI Yeast Anticancer Drug Screen. Data for the cln2 rad14 strain (AID 165);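 further: 0% = growth equal to vehicle treated cultures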; conditions: S. cerevisiae cln2 rad14 strain, active compounds read high
In short: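 Strain: cln2 rad14 yeast, altered in cell cycle control and DNA damage repair. Read-out: growth inhibition vs vehicle.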

[5] = NCI Yeast Anticancer Drug Screen. Data for the bub3 strain (AID 167); conditions: S. cerevisiae bub3 mutant strain, active compounds read high
In short: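 Yeast carrying a defined mutation is treated with each compound, and growth is compared with that of vehicle-exposed cells to give inhibition.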

[6] = NCI Yeast Anticancer Drug Screen. Data for the mlh1 rad18 strain (AID 175); conditions: S. cerevisiae mlh1 rad18 strain growth inhibition, active compounds read high
In short: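 A repair-deficient yeast strain is exposed to test compound, and growth is scored relative to vehicle-treated controls.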

[7] = at 5.0 µM (retest, dose inferred, filed as 0.5)
[8] = at 50.0 µM (retest, dose inferred, filed as 5.0)

Measured: growth inhibition

O=C(O)C1C(c2ccccc2)=C1c1ccccc1
active: [1]; at 50.0 µM 73.8%
inactive: [1]; [7] -7% | [1]; [8] 22% | [2]; [7] 0% | [2]; [8] 7% | [2]; at 50.0 µM 56.4% | [3]; [7] 10% | [3]; [8] 41% | [3]; at 50.0 µM 59.6% | [4]; [7] -44% | [4]; [8] -3% | [4]; at 50.0 µM 57.8% | [5]; [7] -22% | [5]; [8] 7% | [5]; at 50.0 µM 39.2% | [6]; [7] -12% | [6]; [8] 12% | [6]; at 50.0 µM 46.5%

COc1ccc(/C=C2/C(=O)NC3SC=C(c4cccc([N+](=O)[O-])c4)N23)cc1 (configuration not stated)
inactive: [1]; [7] 8% | [1]; [8] 6% | [1]; at 50.0 µM 33% | [2]; [7] 0% | [2]; [8] 2% | [2]; at 50.0 µM 10.9% | [3]; [7] -4% | [3]; [8] -1% | [3]; at 50.0 µM 32.6% | [4]; [7] 34% | [4]; [8] -23% | [4]; at 50.0 µM 11.4% | [5]; [7] 21% | [5]; [8] 13% | [5]; at 50.0 µM 62.9% | [6]; [7] 5% | [6]; [8] 23% | [6]; at 50.0 µM 29.7%

CN=C(NC1CCCCC1)c1ccc(NC(=O)c2ccc(C(=O)Nc3ccc(C(=NC)NC4CCCCC4)cc3)cc2)cc1
inactive: [1]; [7] 0% | [1]; at 50.0 µM 69.5% | [2]; [7] 2% | [2]; [8] 59% | [2]; at 50.0 µM 24% | [3]; [7] 6% | [4]; [7] 6% | [4]; [8] 65% | [5]; [7] -1% | [5]; at 50.0 µM 33.7% | [6]; [7] -1%
active: [1]; [8] 81% | [3]; [8] 96% | [3]; at 50.0 µM 85.5% | [4]; at 50.0 µM 92% | [5]; [8] 74% | [6]; [8] 99% | [6]; at 50.0 µM 94.8%

CN(C)c1ccccc1CCCCCCc1ccccc1N(C)C
active: [1]; at 50.0 µM 84% | [2]; at 50.0 µM 74.7% | [3]; [7] 76% | [3]; [8] 72% | [3]; at 50.0 µM 87.8% | [4]; [7] 79% | [4]; [8] 82% | [4]; at 50.0 µM 85.2% | [5]; at 50.0 µM 80.5% | [6]; at 50.0 µM 76.3%
inactive: [1]; [7] 54% | [1]; [8] 59% | [2]; [7] 55% | [2]; [8] 57% | [5]; [7] 67% | [5]; [8] 50% | [6]; [7] 38% | [6]; [8] 43%

CC1CCCC(CCN(C)CCC2CCCCC2)CC1 (configuration not stated)
active: [1]; [8] 98% | [1]; at 50.0 µM 99.3% | [2]; [8] 99% | [2]; at 50.0 µM 99.2% | [3]; [8] 99% | [3]; at 50.0 µM 99.4% | [4]; [8] 97% | [4]; at 50.0 µM 99.1% | [5]; [8] 79% | [5]; at 50.0 µM 99% | [6]; [8] 98% | [6]; at 50.0 µM 99.1%
inactive: [1]; [7] 21% | [2]; [7] 9% | [3]; [7] 35% | [4]; [7] 21% | [5]; [7] 7% | [6]; [7] 45%

C[n+]1c(/C=C/c2ccccc2Cl)ccc2ccccc21
inactive: [1]; [7] -3% | [1]; [8] 37% | [2]; [7] 2% | [3]; [7] -8% | [3]; [8] 35% | [4]; [7] 0% | [4]; [8] 34% | [5]; [7] -5% | [5]; [8] 33% | [6]; [7] -8% | [6]; [8] 48%
active: [1]; at 50.0 µM 98.7% | [2]; [8] 80% | [2]; at 50.0 µM 99% | [3]; at 50.0 µM 99.2% | [4]; at 50.0 µM 98.5% | [5]; at 50.0 µM 98.8% | [6]; at 50.0 µM 98.8%

CC1(c2ccccc2)NC(=O)N(CC(=O)N(c2ccccc2)c2ccccc2)C1=O (configuration not stated)
inactive: [1]; [7] 12% | [1]; [8] 28% | [1]; at 50.0 µM 49.4% | [2]; [7] 15% | [2]; [8] 33% | [2]; at 50.0 µM 23.6% | [3]; [7] 9% | [3]; [8] 30% | [3]; at 50.0 µM 33.5% | [4]; [7] 14% | [4]; [8] 55% | [4]; at 50.0 µM 40.5% | [5]; [7] 8% | [5]; [8] 38% | [5]; at 50.0 µM 33.7% | [6]; [7] 12% | [6]; [8] 39% | [6]; at 50.0 µM 52.1%

O=Cc1ccc2cc(Cl)ccc2n1
inactive: [1]; [7] -156% | [1]; [8] -135% | [1]; at 50.0 µM -14.9% | [2]; [7] -48% | [2]; [8] -55% | [2]; at 50.0 µM 18.4% | [3]; [7] -63% | [3]; [8] -63% | [3]; at 50.0 µM 10% | [4]; [7] -50% | [4]; [8] -67% | [4]; at 50.0 µM 46.6% | [5]; [7] -71% | [5]; [8] -83% | [5]; at 50.0 µM -14.4% | [6]; [7] -138% | [6]; [8] -111% | [6]; at 50.0 µM 2.55%

O=[N+]([O-])c1ccc(C(Br)(Br)c2ccc([N+](=O)[O-])cc2)cc1
active: [1]; [7] 99% | [1]; [8] 99% | [1]; at 50.0 µM 99.7% | [2]; [7] 97% | [2]; [8] 100% | [2]; at 50.0 µM 99.7% | [3]; [7] 100% | [3]; [8] 100% | [3]; at 50.0 µM 99.8% | [4]; [7] 95% | [4]; [8] 99% | [4]; at 50.0 µM 99.3% | [5]; [7] 80% | [5]; [8] 99% | [5]; at 50.0 µM 99.5% | [6]; [7] 93% | [6]; [8] 99% | [6]; at 50.0 µM 99.5%

C[CH2][Sn]([CH2]C)([O]C(=O)c1cc(OC)c(OC)c(OC)c1)[O][Sn]([CH2]C)([CH2]C)[O]C(=O)c1cc(OC)c(OC)c(OC)c1
inactive: [1]; [7] 33% | [1]; at 50.0 µM 1.2% | [2]; [7] 30% | [2]; at 50.0 µM 12.7% | [3]; [7] 31% | [3]; at 50.0 µM 23.6% | [4]; [7] 8% | [4]; [8] 61% | [4]; at 50.0 µM 21.9% | [5]; [7] 36% | [5]; at 50.0 µM 9.15% | [6]; [7] 27% | [6]; at 50.0 µM 61%
active: [1]; [8] 79% | [2]; [8] 91% | [3]; [8] 85% | [5]; [8] 94% | [6]; [8] 85%

Clc1ccc(/C=N/Nc2c3ccccc3nc3ccccc23)c(Cl)c1
active: [1]; [8] 84% | [1]; at 50.0 µM 86.4% | [2]; [8] 87% | [3]; [8] 83% | [3]; at 50.0 µM 87.8% | [5]; [8] 92% | [6]; [8] 87% | [6]; at 50.0 µM 85.4%
inactive: [1]; [7] -6% | [2]; [7] -11% | [2]; at 50.0 µM 46% | [3]; [7] -5% | [4]; [7] -47% | [4]; [8] 64% | [4]; at 50.0 µM 28.5% | [5]; [7] -12% | [5]; at 50.0 µM 60.4% | [6]; [7] 0%

O=C(NNc1ccccc1)c1cccc([N+](=O)[O-])c1
active: [1]; [8] 98% | [1]; at 50.0 µM 98.2% | [2]; [8] 99% | [2]; at 50.0 µM 98.5% | [3]; [8] 99% | [3]; at 50.0 µM 98.8% | [4]; [8] 98% | [4]; at 50.0 µM 93.7% | [5]; [8] 99% | [5]; at 50.0 µM 99.4% | [6]; [8] 98% | [6]; at 50.0 µM 98.8%
inactive: [1]; [7] 23% | [2]; [7] 31% | [3]; [7] 39% | [4]; [7] 28% | [5]; [7] 29% | [6]; [7] 29%

COc1ccc(/C=C2/C(=O)N(C(=O)c3ccccc3O)N=C2C)cc1OC
active: [5]; [8] 81% | [5]; at 50.0 µM 76.5% | [6]; [8] 79%
inactive: [1]; [7] 13% | [1]; [8] 69% | [1]; at 50.0 µM 66.7% | [2]; [7] -1% | [2]; [8] 59% | [2]; at 50.0 µM 52.9% | [3]; [7] 7% | [3]; [8] 61% | [3]; at 50.0 µM 47.4% | [4]; [7] 22% | [4]; [8] 62% | [4]; at 50.0 µM 56.5% | [5]; [7] 17% | [6]; [7] 15% | [6]; at 50.0 µM 54.6%

CC1(C)CC(=O)C2=C(C1)OC1=C(C(=O)CC(C)(C)C1)C2CC(c1ccccc1)c1ccc(O)c(O)c1O (configuration not stated)
inactive: [1]; [7] 22% | [1]; [8] 30% | [2]; [7] 6% | [2]; [8] -8% | [2]; at 50.0 µM 22.8% | [3]; [7] 9% | [3]; [8] 2% | [3]; at 50.0 µM 48.3% | [4]; [7] 5% | [4]; [8] 18% | [4]; at 50.0 µM 28.2% | [5]; [7] -11% | [5]; [8] -23% | [5]; at 50.0 µM 36% | [6]; [7] 30% | [6]; [8] 10% | [6]; at 50.0 µM 56%
active: [1]; at 50.0 µM 72.2%
